Assay [1] relates to XIP peptide (Xip251-270) binding. Description: small-molecule binders of XIP peptide, primary screen, biochemical, small-molecule microarray, fluorescence 635/667 nm, 0.1 µg/mL protein (AID 1182). The conditions noted are these: fluorescent protein binding, 635 nm, higher = more signal, called active from +8 up or from −8 down.
The next assay has as its system XIP peptide (Xip251-270). Description: small-molecule binders of XIP peptide, primary screen, biochemical, small-molecule microarray, fluorescence 635/667 nm, 0.5 µg/mL protein (AID 1183). The settings on record: small-molecule microarray binding, fluorescence 635 nm; higher = more signal.
Assay [2] is described as follows: Plasmodium falciparum growth inhibition, primary screen, strain 3D7, DAPI fluorescence, 100 nL (AID 1184).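 Note: parasites grown inside human red blood cells in medium with human serum.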 The conditions noted are these: P. falciparum 3D7 growth, 3 d, higher = more signal.
Assay [3] deals with Homeobox protein Hox-A13 (Mus musculus) (UniProt Q62424). Briefly: inhibitors of HoxA13-DNA binding, primary screen, biochemical, fluorescence polarization, labeled oligonucleotide (AID 1185). The settings on record: 15 min, higher = more signal, called active from +8 up or from −8 down. Background: In fluorescence polarisation assays a small probe gives low polarisation when free and higher when bound to something large.
Sequence of Homeobox protein Hox-A13 (Mus musculus) (Q62424 whole entry, looked up): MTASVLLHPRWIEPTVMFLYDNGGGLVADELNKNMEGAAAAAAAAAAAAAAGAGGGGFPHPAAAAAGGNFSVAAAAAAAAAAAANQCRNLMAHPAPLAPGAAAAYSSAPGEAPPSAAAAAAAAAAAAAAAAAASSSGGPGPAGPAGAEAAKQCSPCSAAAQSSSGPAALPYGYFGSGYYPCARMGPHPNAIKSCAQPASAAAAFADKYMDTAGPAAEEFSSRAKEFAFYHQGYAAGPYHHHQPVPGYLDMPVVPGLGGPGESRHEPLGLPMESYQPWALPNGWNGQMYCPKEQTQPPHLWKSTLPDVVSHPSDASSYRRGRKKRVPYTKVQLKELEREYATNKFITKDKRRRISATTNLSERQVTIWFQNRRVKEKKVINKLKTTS

Assay [4] is described as follows: inhibitors of hydroxyurea-induced Chk1 phosphorylation, primary screen, imaging, HeLa, phospho-Chk1 antibody, percent positive cells (AID 1186). The settings on record: hydroxyurea-induced phospho-Chk1 immunofluorescence imaging, higher = more signal.
The nature of assay [5]: inhibitors of hydroxyurea-induced Chk1 phosphorylation, primary screen, imaging, HeLa, phospho-Chk1 nuclear intensity (AID 1187). The conditions noted are these: hydroxyurea-induced phospho-Chk1 immunofluorescence imaging, higher = more signal.

The source made the active and inactive calls. Unless noted, the rule behind the calls is not given here.

Turning to `C=C(COC)/C(=C/C[C@H](OC(=O)c1ccncc1)c1ccc(OCCO)cc1)c1cnc2ccccc2c1`, the composite z-score in assay [1] was 0.908 (inactive); in the assay with XIP peptide (Xip251-270), 0.791. For the same molecule, the z-score in assay [2] is -2.77; in assay [3], -4.16 (inactive); in assay [4], 0.157 (inactive); in assay [5], 0.313 (inactive).

Consider `CS(=O)(=O)CCOC(=O)C1=CC(CCCO)=CC(c2ccc(CN3CCCC3)cc2)N(Cc2cc3c(cc2Br)OCO3)C=C1C(=O)OCCS(C)(=O)=O` (stereo unspecified), for which the composite z-score was 0.597 (inactive) in assay [1] and 0.732 with XIP peptide (Xip251-270). Besides, the z-score in assay [2] was -2.66; in assay [3] it was -0.776 (inactive); in assay [4], -1.45 (inactive); in assay [5], -0.549 (inactive).

As for `COCCOC(=O)N1C(=O)[C@@]2(c3cc(C#CC4=CCCCC4)ccc31)[C@H](C(=O)Nc1nc3ccccc3s1)[C@H]1C(=O)O[C@H](c3ccccc3)[C@H](c3ccccc3)N1[C@@H]2c1ccccc1OCCO`, the composite z-score in assay [1] is 0.494 (inactive); in the assay on XIP peptide (Xip251-270), 0.698. Also, the z-score in assay [2] was -2.04; in assay [3], 1.67 (inactive); in assay [4], -0.169 (inactive); in assay [5], -0.114 (inactive).

For the molecule `COC(=O)[C@@]1(Cc2ccc(OC)cc2)[C@H]2c3cc(C(=O)N(C)C)n(Cc4cccc5ccccc45)c3C[C@H]2CN1C(=O)c1ccccc1`, the values for the composite z-score (in assay [1]; with XIP peptide (Xip251-270)) were 0.237 (inactive) and 0.822, respectively. Further, the z-score was -1.61 in assay [2], -4.2 (inactive) in assay [3], 0.0329 (inactive) in assay [4] and -0.19 (inactive) in assay [5].

As for `CCCCC(=C=CC[C@@H](O)c1ccccc1OCCO)CCO`, the composite z-score in assay [1] was -0.247 (inactive); with XIP peptide (Xip251-270) it was 0.357. In addition, the z-score in assay [2] was -1.6; in assay [3], -3.19 (inactive); in assay [4] it was 0.525 (inactive); in assay [5] it was 0.585 (inactive).

Regarding `O=C(NCc1ccccc1)[C@@H]1c2ccccc2C(=O)N(CC23CC4CC(CC(C4)C2)C3)[C@H]1c1ccc(CO)cc1`, the results for the composite z-score (in assay [1]; with XIP peptide (Xip251-270)) were 0.149 (inactive) and 0.794, respectively. The z-score in assay [2] is -1.76; in assay [3] it was -3.43 (inactive); in assay [4] it was -0.221 (inactive); in assay [5], -0.338 (inactive).

Take `C=CCN1C(=O)[C@]2(O[C@H](CCO)[C@@H]([Si](C)(C)c3ccc(OC)cc3)[C@@H]2C)c2cc(N3CCCCC3=O)ccc21`: the results for the composite z-score (in assay [1]; with XIP peptide (Xip251-270)) were 0.238 (inactive) and 0.732, respectively. Moreover, the z-score is -2.66 in assay [2], -6.28 (inactive) in assay [3], -0.147 (inactive) in assay [4] and -0.56 (inactive) in assay [5].

For `CC1CC/C=C\[C@H]2OC34C=CCN(Cn5nnc6ccccc65)C(=O)[C@H]3N(C(CO)C(C)C)C(=O)[C@@H]4C2C(=O)O1` (stereo partly specified), the figures for the composite z-score (in assay [1]; with XIP peptide (Xip251-270)) were 0.575 (inactive) and 0.212, respectively. Moreover, the z-score in assay [2] is -0.918; in assay [3], -5.58 (inactive); in assay [4] it was 0.822 (inactive); in assay [5], 0.71 (inactive).

Consider `COc1ccc(NN2C(C(O)c3ccc([N+](=O)[O-])cc3)C=CC3C(=O)N(C4CCCCC4)C(=O)C32)cc1` (stereo unspecified), for which the composite z-score in assay [1] is -0.025 (inactive); in the assay on XIP peptide (Xip251-270), -0.0788. In addition, the z-score in assay [2] is -0.0215; in assay [3], -3.73 (inactive); in assay [4], -0.414 (inactive); in assay [5], -0.331 (inactive).

In the case of `Cc1ccc(S[C@]2(C(=O)NC(C)C)CC(=O)N(Cc3ccccc3Cl)[C@@H]2c2ccc(CO)cc2I)cc1`, the composite z-score in assay [1] is 0.226 (inactive); in the assay with XIP peptide (Xip251-270) it was 0.293. Further, the z-score in assay [2] is 0.906; in assay [3], -3.31 (inactive); in assay [4], 0.244 (inactive); in assay [5] it was 0.723 (inactive).

As to `CC(C)C[C@H]1NC(=O)[C@@]23C(=O)N[C@@H](Cc4ccccc4)C2[C@H](C)[C@@]2(C)O[C@H]2C3/C=C/C/C=C\CNC(=O)[C@H](Cc2ccccc2)NC1=O` (stereo partly specified), the composite z-score was 0.303 (inactive) in assay [1] and 0.725 in the assay on XIP peptide (Xip251-270). Also, the z-score was -1.45 in assay [2], -7.51 (inactive) in assay [3], -0.0464 (inactive) in assay [4] and 0.426 (inactive) in assay [5].

For the molecule `O=C1C2C=CC(C(O)c3ccc(F)cc3)N(Nc3ccccc3F)C2C(=O)N1c1ccccc1` (stereo unspecified), the values for the composite z-score (in assay [1]; in the assay with XIP peptide (Xip251-270)) were 1.27 (inactive) and 0.252, respectively. Besides, the z-score in assay [2] was 0.712; in assay [3], -3.25 (inactive); in assay [4], 0.186 (inactive); in assay [5], 0.154 (inactive).

Regarding `O=C1O[C@@H](c2ccccc2)[C@@H](c2ccccc2)N2[C@@H](c3ccccc3OCCO)[C@]3(C(=O)Nc4ccc(C#CC5=CCCCC5)cc43)[C@@H](C(=O)Nc3nc4ccccc4s3)[C@H]12`, the values for the composite z-score (in assay [1]; with XIP peptide (Xip251-270)) were 0.705 (inactive) and 0.824, respectively. Also, the z-score was -2.09 in assay [2], -12.1 (active) in assay [3], -0.183 (inactive) in assay [4] and -0.161 (inactive) in assay [5].

For `C=CCNC(=O)[C@@H]1[C@H]2C(=O)O[C@H](c3ccccc3)[C@H](c3ccccc3)N2[C@H](c2ccc(OCCO)cc2)[C@@]12C(=O)Nc1ccc(C#Cc3ccc(OC)cc3)cc12`, the composite z-score is 1.37 (inactive) in assay [1] and 0.792 in the assay with XIP peptide (Xip251-270). The z-score is -2.28 in assay [2], -1.61 (inactive) in assay [3], 0.166 (inactive) in assay [4] and 0.143 (inactive) in assay [5].

On to `C=CCNC(=O)[C@H]1[C@@H]2C(=O)O[C@@H](c3ccccc3)[C@@H](c3ccccc3)N2[C@@H](c2ccc(OCCO)cc2)[C@]12C(=O)N(C(=O)OCCOC)c1ccccc12`, for which the composite z-score is 0.95 (inactive) in assay [1] and 0.846 in the assay with XIP peptide (Xip251-270). The z-score was -1.63 in assay [2], -4.21 (inactive) in assay [3], -0.105 (inactive) in assay [4] and -0.0934 (inactive) in assay [5].

In the case of `COc1ccc([C@H]2OC[C@@H]3CC4(CC=CC4)C(=O)N32)cc1`, the composite z-score in assay [1] is -0.302 (inactive); with XIP peptide (Xip251-270), 0.345. Moreover, the z-score is 0.301 in assay [2], -0.0645 (inactive) in assay [3], 0.0257 (inactive) in assay [4] and -0.452 (inactive) in assay [5].

For the molecule `C=C(/C(=C/C[C@@H](OC(C)=O)c1ccc(OCCO)cc1)c1cnc2ccccc2c1)C(C)C`, the composite z-score in assay [1] is 0.174 (inactive); in the assay on XIP peptide (Xip251-270), 0.178. The z-score in assay [2] is -3; in assay [3] it was -4.09 (inactive); in assay [4] it was -1.03 (inactive); in assay [5], -0.163 (inactive).

Take `O=C1OCC=C[C@H]2OC34C=CCN(CCN5CCOCC5)C(=O)[C@H]3N(CCCO)C(=O)[C@@H]4[C@@H]12` (stereo partly specified): the composite z-score in assay [1] is -0.0676 (inactive); with XIP peptide (Xip251-270) it was -0.0046. Besides, the z-score was -1.83 in assay [2], -4.01 (inactive) in assay [3], 0.2 (inactive) in assay [4] and 0.099 (inactive) in assay [5].

With `COc1cc2c(cc1O)C(C1CC1)N(Cc1cc3c(cc1Br)OCO3)CC2` (stereo unspecified), the composite z-score in assay [1] was 0.411 (inactive); in the assay on XIP peptide (Xip251-270), 0.479. In addition, the z-score in assay [2] was -2.44; in assay [3], -5.54 (inactive); in assay [4] it was -0.174 (inactive); in assay [5], 0.285 (inactive).

`COc1ccc([Si](C)(C)[C@H]2[C@H](CCO)O[C@@]3(C(=O)N(C)c4c(Br)cc(C)cc43)[C@@H]2C)cc1`: the composite z-score in assay [1] was 0.307 (inactive); in the assay with XIP peptide (Xip251-270), 0.837. Besides, the z-score is -2.71 in assay [2], -5.78 (inactive) in assay [3], -1.08 (inactive) in assay [4] and -1.73 (inactive) in assay [5].

For the molecule `COC(=O)c1c(CC[C@@H](CO)NC(=O)N2CCC[C@H]2Cn2cc(-c3ccccn3)nn2)oc(C(C)=O)c1C(=O)OC`, the figures for the composite z-score (in assay [1]; in the assay with XIP peptide (Xip251-270)) were 1.82 (inactive) and 0.667, respectively. Besides, the z-score in assay [2] is -1.04; in assay [3], -2.59 (inactive); in assay [4], -0.828 (inactive); in assay [5] it was -0.692 (inactive).
